Reference: the supplement of paper PMC11732987, “Enantioselective OTUD7B fragment discovery through chemoproteomics screening and high-throughput optimisation” (Communications Chemistry, 2025)

Key:
Assay in all cases: log2 ratio of Biotin-Ahx-Ub-VS probe labelling (fragment/DMSO); higher = less target engagement (more negative = stronger competition), active = hit call of the paper (q ≤ 0.05, log2 ratio ≤ -1)
Conditions in all cases: compound concentration: 200 uM; treatment time: 3 h
[1] = target: T1, OTUD6B (UniProt Q8N6M0)
T1 sequence (whole entry): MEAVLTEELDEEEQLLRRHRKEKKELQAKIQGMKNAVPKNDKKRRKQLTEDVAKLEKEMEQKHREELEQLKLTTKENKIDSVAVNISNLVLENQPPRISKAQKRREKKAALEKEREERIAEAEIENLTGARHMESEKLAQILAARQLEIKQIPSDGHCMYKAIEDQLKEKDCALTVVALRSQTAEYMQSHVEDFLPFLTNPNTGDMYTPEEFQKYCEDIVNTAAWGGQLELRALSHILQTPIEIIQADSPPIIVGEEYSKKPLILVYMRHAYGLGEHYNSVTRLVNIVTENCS
How it was run: (§1)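 Labelled DUBs were enriched with NeutrAvidin, digested with LysC and trypsin, and run by diaPASEF LC-MS/MS. The labelling used Biotin-Ahx-Ub-VS at 0.5 µM final for 1 h on HEK293T lysate (495 µg per sample) previously treated in triplicate with fragment at 200 µM or vehicle for 3 h. Values are average log2 fragment/vehicle ratios by unpaired t-test on global-median-normalised Spectronaut quantities of proteins with ≥2 unique peptides.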

[2] = target: T2, OTUD7B (UniProt Q6GQQ9)
T2 sequence (whole entry): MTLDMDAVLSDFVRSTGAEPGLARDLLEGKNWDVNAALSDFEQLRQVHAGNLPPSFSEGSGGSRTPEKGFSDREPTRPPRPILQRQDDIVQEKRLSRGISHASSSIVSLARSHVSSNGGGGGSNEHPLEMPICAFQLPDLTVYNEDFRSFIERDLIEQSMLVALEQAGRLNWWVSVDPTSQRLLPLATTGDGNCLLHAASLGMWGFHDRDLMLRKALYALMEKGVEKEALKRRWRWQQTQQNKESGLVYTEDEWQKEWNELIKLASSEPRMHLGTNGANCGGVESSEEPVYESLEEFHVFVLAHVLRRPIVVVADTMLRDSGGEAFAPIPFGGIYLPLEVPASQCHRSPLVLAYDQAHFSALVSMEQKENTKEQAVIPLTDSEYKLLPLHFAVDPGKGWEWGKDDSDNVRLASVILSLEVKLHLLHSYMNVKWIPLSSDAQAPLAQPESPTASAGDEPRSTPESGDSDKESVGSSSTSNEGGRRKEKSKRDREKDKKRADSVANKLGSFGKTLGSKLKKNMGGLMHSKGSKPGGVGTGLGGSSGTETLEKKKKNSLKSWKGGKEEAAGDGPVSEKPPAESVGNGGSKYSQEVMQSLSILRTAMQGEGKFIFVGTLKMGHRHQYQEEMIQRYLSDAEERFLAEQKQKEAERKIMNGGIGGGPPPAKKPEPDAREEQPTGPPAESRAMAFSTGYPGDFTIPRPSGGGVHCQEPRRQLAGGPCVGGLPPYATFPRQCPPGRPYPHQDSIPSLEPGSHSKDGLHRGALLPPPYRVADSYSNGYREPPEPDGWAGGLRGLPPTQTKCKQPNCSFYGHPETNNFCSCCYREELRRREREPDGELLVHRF
How it was run: as §1

[3] = target: PRPF8 (UniProt Q6P2Q9)
How it was run: as §1

[4] = target: T3, PSMD7 (UniProt P51665)
T3 sequence (whole entry): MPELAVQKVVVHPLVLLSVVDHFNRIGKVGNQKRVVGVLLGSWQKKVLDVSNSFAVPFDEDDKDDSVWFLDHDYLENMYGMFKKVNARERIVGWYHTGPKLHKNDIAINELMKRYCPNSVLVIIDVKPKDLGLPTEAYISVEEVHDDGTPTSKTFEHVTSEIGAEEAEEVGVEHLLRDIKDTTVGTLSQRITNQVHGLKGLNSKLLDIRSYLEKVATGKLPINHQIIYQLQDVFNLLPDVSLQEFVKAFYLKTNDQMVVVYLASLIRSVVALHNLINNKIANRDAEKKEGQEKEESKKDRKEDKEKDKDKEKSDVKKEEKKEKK
How it was run: as §1

[5] = target: UCHL1 (UniProt P09936)
UCHL1, sequence (P09936 whole entry, looked up): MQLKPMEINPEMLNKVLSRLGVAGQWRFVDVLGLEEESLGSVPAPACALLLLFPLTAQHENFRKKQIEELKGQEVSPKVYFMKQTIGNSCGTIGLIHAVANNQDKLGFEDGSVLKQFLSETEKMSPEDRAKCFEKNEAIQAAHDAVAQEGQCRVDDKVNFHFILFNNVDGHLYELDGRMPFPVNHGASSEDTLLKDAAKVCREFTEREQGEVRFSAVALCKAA
How it was run: as §1

[6] = target: T4, UCHL3 (UniProt P15374)
T4 sequence (whole entry): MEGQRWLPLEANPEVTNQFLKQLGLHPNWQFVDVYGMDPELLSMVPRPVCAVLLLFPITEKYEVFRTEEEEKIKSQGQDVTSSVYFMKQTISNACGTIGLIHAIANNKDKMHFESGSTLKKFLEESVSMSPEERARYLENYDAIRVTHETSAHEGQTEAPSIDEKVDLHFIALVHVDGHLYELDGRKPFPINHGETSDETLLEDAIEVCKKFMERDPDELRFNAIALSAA
How it was run: as §1

[7] = target: T5, UCHL5 (UniProt Q9Y5K5)
T5 sequence (whole entry): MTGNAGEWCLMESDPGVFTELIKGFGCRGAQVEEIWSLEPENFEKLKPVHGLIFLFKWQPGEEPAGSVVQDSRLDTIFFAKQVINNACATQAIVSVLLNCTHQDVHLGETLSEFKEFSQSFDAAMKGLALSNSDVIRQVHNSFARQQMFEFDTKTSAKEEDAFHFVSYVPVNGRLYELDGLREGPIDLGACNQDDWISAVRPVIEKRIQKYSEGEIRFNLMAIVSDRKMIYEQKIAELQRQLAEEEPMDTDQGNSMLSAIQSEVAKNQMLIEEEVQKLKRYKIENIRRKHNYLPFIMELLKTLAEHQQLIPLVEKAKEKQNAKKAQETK
How it was run: as §1

[8] = target: USP10 (UniProt Q14694)
USP10, sequence (Q14694 whole entry): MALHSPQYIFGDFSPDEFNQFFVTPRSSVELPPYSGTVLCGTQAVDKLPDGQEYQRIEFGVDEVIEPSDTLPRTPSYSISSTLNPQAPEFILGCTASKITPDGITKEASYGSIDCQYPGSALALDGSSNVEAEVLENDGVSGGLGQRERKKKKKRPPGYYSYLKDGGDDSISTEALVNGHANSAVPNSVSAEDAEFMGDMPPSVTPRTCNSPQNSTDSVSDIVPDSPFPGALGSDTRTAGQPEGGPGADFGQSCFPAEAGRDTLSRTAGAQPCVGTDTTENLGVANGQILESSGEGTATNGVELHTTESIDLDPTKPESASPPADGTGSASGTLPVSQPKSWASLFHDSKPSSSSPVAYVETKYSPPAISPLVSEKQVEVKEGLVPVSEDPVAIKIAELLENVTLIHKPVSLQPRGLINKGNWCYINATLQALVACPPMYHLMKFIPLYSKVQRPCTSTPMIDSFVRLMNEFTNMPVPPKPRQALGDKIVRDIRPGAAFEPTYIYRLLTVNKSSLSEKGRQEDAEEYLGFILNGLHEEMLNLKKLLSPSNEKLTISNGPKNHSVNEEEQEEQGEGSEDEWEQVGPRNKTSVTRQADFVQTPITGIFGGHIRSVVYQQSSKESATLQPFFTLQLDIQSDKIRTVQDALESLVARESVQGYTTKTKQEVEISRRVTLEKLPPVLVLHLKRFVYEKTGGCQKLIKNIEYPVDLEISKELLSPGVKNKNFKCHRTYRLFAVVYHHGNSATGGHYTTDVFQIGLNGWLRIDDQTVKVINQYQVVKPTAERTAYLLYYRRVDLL
How it was run: as §1

[9] = target: T6, USP15 (UniProt Q9Y4E8)
T6 sequence (whole entry): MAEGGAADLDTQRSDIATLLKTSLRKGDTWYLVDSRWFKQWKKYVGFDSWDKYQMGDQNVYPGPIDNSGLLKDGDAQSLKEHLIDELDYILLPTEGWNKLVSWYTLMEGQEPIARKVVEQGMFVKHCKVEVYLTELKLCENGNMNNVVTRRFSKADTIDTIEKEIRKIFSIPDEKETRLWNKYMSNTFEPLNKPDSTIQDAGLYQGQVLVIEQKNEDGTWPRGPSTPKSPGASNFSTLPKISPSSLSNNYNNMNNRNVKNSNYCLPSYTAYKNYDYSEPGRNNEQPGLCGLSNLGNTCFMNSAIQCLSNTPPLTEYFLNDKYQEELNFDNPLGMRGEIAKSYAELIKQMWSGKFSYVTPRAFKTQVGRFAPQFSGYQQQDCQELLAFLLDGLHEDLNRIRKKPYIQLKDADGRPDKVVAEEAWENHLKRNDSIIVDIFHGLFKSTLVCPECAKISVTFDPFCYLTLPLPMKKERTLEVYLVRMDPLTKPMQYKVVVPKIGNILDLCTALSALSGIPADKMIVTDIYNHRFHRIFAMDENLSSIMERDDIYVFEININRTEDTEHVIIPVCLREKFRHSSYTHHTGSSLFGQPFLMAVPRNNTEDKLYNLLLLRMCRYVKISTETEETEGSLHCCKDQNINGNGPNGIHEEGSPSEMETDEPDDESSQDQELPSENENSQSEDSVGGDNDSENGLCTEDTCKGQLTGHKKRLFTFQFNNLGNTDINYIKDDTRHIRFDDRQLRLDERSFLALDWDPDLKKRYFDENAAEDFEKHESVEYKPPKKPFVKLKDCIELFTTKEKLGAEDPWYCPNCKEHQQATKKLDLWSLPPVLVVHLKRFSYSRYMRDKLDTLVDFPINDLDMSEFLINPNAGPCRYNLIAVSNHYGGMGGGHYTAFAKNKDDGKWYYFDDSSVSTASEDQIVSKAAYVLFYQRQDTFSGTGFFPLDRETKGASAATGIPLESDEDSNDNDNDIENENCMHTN
How it was run: as §1

Measured: log2 ratio of Biotin-Ahx-Ub-VS probe labelling

O=C(CCl)Nc1ccc(F)cc1Cl
inactive: [1] -0.388 | [2] -0.667 | [3] 0.079 | [4] -0.115 | [5] -1.44 | [6] -0.112 | [7] -0.49 | [8] -0.129 | [9] 0.0309
